# In ChEMBL document CHEMBL4513216, “Probing the Open Global Health Chemical Diversity Library for Multistage-Active Starting Points for Next-Generation Antimalarials” (ACS Infect Dis, 2020):
# Among all 69,000 compounds or so, about 8,600 (12%) showed an effect of 50% or more. For the sample, strong results were picked, then their nearest neighbours and some compounds at random.
# System: Plasmodium berghei
# Experiment: Screen against P. berghei liver stage (PbLuc), transformed with Luciferase, at 10uM
# Assay type: functional, HepG2
# Conditions: tested at 10 uM
row,Compound,INHIBITION
1,CS(=O)(=O)NCc1noc2c1CN(C(=O)C1CC1)CC2,30.3%
2,CN(Cc1cc2n(n1)CCCN(C(=O)N1CCCC1)C2)Cc1nccs1,38.5%
3,COCCCC(=O)NS(=O)(=O)c1ccc2c(c1)OCCCO2,38.6%
4,COC(=O)CNC(=O)c1c(-n2cnnn2)sc2c1CCCC2,-5.59%
5,CS(=O)(=O)N1CC2(CCCN2Cc2ccc(Cl)cc2)Cc2ccccc21 (stereo unspecified),23.4%
6,O=C(Nc1ccccc1F)C1=NOC2(CCNCC2)C1,-18.5%
7,CCc1nc(C2CCCN2Cc2ccno2)no1 (stereo unspecified),19.6%
8,Cc1cc(C(=O)NC2=NCCS2)c(C)n1-c1ccccn1,42.1%
9,CCOC1CCN(CCc2nc(-c3cccc(Cl)c3)no2)CC1,46.3%
10,Cc1cc(C[C@@H]2CCC[C@H]2NCc2ccccc2C)on1,44.1%
11,Cc1nc(NC(=O)C(C)N(C)Cc2cccc(C#N)c2)sc1C (stereo unspecified),-24.7%
12,Cc1nc2c(cc1C(=O)O)CCN(Cc1ccsc1)CC2,20.4%
13,CNc1cncc(C2CCCN2C(=O)c2ccc3c(c2)CCC3)n1 (stereo unspecified),54.5%
14,O=C(NCC1CCCO1)N1CCN(Cc2ccc3c(c2)CCO3)CC1 (stereo unspecified),-21.5%
15,O=C(O)c1cc(NS(=O)(=O)c2ccc(Cl)s2)ccc1N1CCOCC1,20%
16,NS(=O)(=O)CCCNC(=O)c1cnc(-c2ccsc2)s1,41.4%
17,O=C(c1cnc2c(cnn2C2CCCC2)c1)N1CCCSCC1,36.1%
18,COC[C@@]12CCO[C@@H]1CCN(Cc1ccccc1OC)C2,51.2%
19,NC(=O)c1cnc(NC2CC2)nc1CCNC(=O)Cc1ccccc1,-50.3%

row,Compound,INHIBITION
1,CC(=O)N1CCCC2(CCC(=O)N2Cc2cccnc2)C1 (stereo unspecified),6.27%
2,Cc1ccoc1C(=O)NC1CCN(Cc2ccccc2F)CC1,44.1%
3,Cc1cccc(OCCC(=O)N2CCCN(CC(N)=O)CC2)c1C,55.9%
4,COc1cc(NC(=O)c2ccc(C)cc2C)c(C(=O)N(C)C)cc1OC,-7.36%
5,CC(=O)N1CCc2[nH]cnc2C1C1=CCCN(CCn2cccc2)C1 (stereo unspecified),12.8%
6,CN(Cc1ccco1)[C@@H]1CN(C(=O)C2CCOCC2)C[C@@H]2CCCO[C@@H]21,37.1%
7,CC(C)Cc1nc(CN2CCc3onc(-c4cccc(F)c4)c3C2)no1,82.5%
8,CC(C#N)CSc1ccccc1NCC(=O)NC1CCCCC1 (stereo unspecified),54.4%
9,CC(C)C(=O)N1CCCC2(CCCN2Cc2cccnc2)C1 (stereo unspecified),10.5%
10,C1CC(CN2C[C@@H]3CC[C@H]2CN(Cc2nnc(C4CC4)o2)C3)C1,27.5%
11,O=C(c1ccccn1)N1CCC(c2nc(O)cc(-c3ccncc3)n2)C1 (stereo unspecified),19.6%
12,Cn1cc(CN2CCc3onc(C(=O)Nc4cccnc4)c3C2)cn1,43.4%
13,O=C([C@H]1COC[C@H]2CN(C3CCCC3)C[C@H]21)N1CCCCO1,5.65%
14,CCC(CC)CS(=O)(=O)NC(=O)C1CCC1,7.49%
15,Cc1c(C(=O)N2CCC(N3CCCCC3)CC2)n(C)c2ccc(Cl)cc12,69.3%
16,Cc1ccc(F)cc1-n1c(CCCN2CCOCC2)n[nH]c1=O,39.4%
17,COc1cccc(C(C(=O)O)N2CCCN(c3ccnc(C)c3)CC2)c1 (stereo unspecified),27.6%
18,CN(Cc1ccncn1)C(=O)CCC(=O)NC1CCCC1,39.4%
19,CC(=O)N1CCN(CCNS(=O)(=O)c2ccc(C)c(F)c2)CC1,-3.95%

row,Compound,INHIBITION
1,CC(C)N1CCC(c2nccnc2Nc2ncccn2)CC1,42.4%
2,Cc1cccc2c(=O)c(C(=O)N3CCCC4(CN(C)C(=O)O4)C3)c[nH]c12 (stereo unspecified),60.1%
3,CCOC(=O)CNC(=O)C1OC(c2ccccc2)=NN1C(C)=O (stereo unspecified),-19.1%
4,CN(CCOCC1CC1)C(=O)Nc1ccc([S+](C)[O-])c(F)c1 (stereo unspecified),41.3%
5,Cc1nn(C2CCCC2)c2nc(C(C)(C)CN3CCN(C)CC3)[nH]c12,49.4%
6,CCN(CC)C(=O)CN1CCCC(c2nc(C)c3c(n2)N(C)CCC3)C1 (stereo unspecified),36%
7,Cc1cc2ccccc2n1CCC(=O)N1CCCC(O)(CN(C)C)CC1 (stereo unspecified),-60.9%
8,Cc1cccc(CN2C[C@@H]3COC[C@]3(COc3ccc(C#N)cn3)C2)n1,6.8%
9,CC(Cc1cccs1)NC(=O)CCn1cccn1 (stereo unspecified),9.14%
10,COc1ccc(N(C)C(=O)c2cccc(S(C)(=O)=O)c2)cn1,40.7%
11,O=C(COc1ccccc1Cl)N1CCCC(n2ccnc2)C1 (stereo unspecified),19.5%
12,CSCCC(NC(N)=O)C(=O)NCc1ccc(-n2cccn2)cc1 (stereo unspecified),56.6%
13,N#Cc1cccc(CN2CCN(Cc3cscn3)CC2)c1,66.4%
14,CCc1n[nH]c(C2CN(C(=O)Cn3ccccc3=O)CCO2)n1 (stereo unspecified),53%
15,COc1ccc(OC)c(C(=O)N2CCCCC2Cn2cccn2)c1 (stereo unspecified),14.4%
16,CC(=O)Nn1c(C)cc(CN2CCC(C(=O)N3CCCC3)CC2)c1C,52.8%
17,CCNC(=O)CCC(=O)NCC1(O)CCC(C(C)(C)C)CC1 (stereo unspecified),-23.8%
18,CC(NC(=O)NCCCN1CCCC1)c1nncn1C (stereo unspecified),0.914%
